{"source": "the supplement of paper PMC10720658", "note": "± gives the standard deviation of the averaged measurements.", "data": [{"test_system": "AEK1 (Tb927.3.2440)", "test": "percent reduction in TR-FRET probe signal relative to DMSO control; higher = stronger displacement of ATP-site probe (binding)", "conditions": "1 µM; incubation time 1 h", "units": {"percent reduction in TR-FRET probe signal": "%"}, "values": [{"smiles": "CCCNC(=O)Nc1ccc(Oc2ncnc3cc(OC)c(OC)cc23)cc1Cl", "percent reduction in TR-FRET probe signal": "-3.67 ± 12"}, {"smiles": "CC[C@@H]1C(=O)N(C)c2cnc(Nc3ccc(C(=O)NC4CCN(C)CC4)cc3OC)nc2N1C1CCCC1", "percent reduction in TR-FRET probe signal": "-1.92 ± 12"}, {"smiles": "COc1cc2c(Oc3ccc4[nH]c(C)cc4c3F)ncnc2cc1OCCCN1CCCC1", "note": "[Cediranib (AZD2171)]", "percent reduction in TR-FRET probe signal": "63.4 ± 7.6"}, {"smiles": "Cc1c[nH]c(-c2cnc(NCCNc3ccc(C#N)cn3)nc2-c2ccc(Cl)cc2Cl)n1.Cl", "percent reduction in TR-FRET probe signal": "-2.62 ± 8.5"}, {"smiles": "CNC(=O)c1cc(Oc2ccc(NC(=O)Nc3ccc(Cl)c(C(F)(F)F)c3)cc2)ccn1.Cc1ccc(S(=O)(=O)O)cc1", "note": "[Sorafenib Tosylate]", "percent reduction in TR-FRET probe signal": "17 ± 12"}, {"smiles": "COc1cc(CCc2cc(NC(=O)c3ccc(N4C[C@@H](C)N[C@@H](C)C4)cc3)n[nH]2)cc(OC)c1", "percent reduction in TR-FRET probe signal": "2.07 ± 10"}, {"smiles": "CC(C)NC[C@@H](C(=O)N1CCN(c2ncnc3c2[C@H](C)C[C@H]3O)CC1)c1ccc(Cl)cc1", "percent reduction in TR-FRET probe signal": "11.4 ± 8.1"}, {"smiles": "CC[C@@H]1C(=O)N(C)c2cnc(Nc3ccc(C(=O)N[C@H]4CC[C@H](N5CCN(CC6CC6)CC5)CC4)cc3OC)nc2N1C(C)C", "note": "[Volasertib (BI 6727)]", "percent reduction in TR-FRET probe signal": "4.92 ± 1.3"}, {"smiles": "Cc1cc(C(C)Nc2ccccc2)c2nc(N3CCOCC3)cc(=O)n2c1", "note": "(configuration not stated)", "percent reduction in TR-FRET probe signal": "-4.42 ± 15"}, {"smiles": "CN1CCN(Cc2ccc(-c3cnc4[nH]cc(-c5ccc6[nH]ccc6c5)c4c3)cc2)CC1", "percent reduction in TR-FRET probe signal": "11.2 ± 7.5"}, {"smiles": "C[C@@H]1CN(CC(=O)Nc2ccc3c(c2)Cc2cccc(-c4cc(=O)cc(N5CCOCC5)o4)c2S3)C[C@H](C)O1", "percent reduction in TR-FRET probe signal": "-2.9 ± 6.6"}, {"smiles": "Cc1ccccc1-n1c(Cn2nc(-c3cccc(O)c3)c3c(N)ncnc32)nc2cccc(C)c2c1=O", "percent reduction in TR-FRET probe signal": "1.94 ± 11"}, {"smiles": "Nc1cccc(S(=O)(=O)N2CCCN(S(=O)(=O)c3ccc4c(c3)OCCO4)CC2)c1", "percent reduction in TR-FRET probe signal": "-6.38 ± 4.5"}, {"smiles": "CN1CC[C@@H](c2c(O)cc(O)c3c(=O)cc(-c4ccccc4Cl)oc23)[C@@H]1CO.Cl", "percent reduction in TR-FRET probe signal": "4 ± 2.6"}, {"smiles": "Cn1cc(-c2ccc3ncc(Cc4ccc5ncccc5c4)n3n2)cn1", "percent reduction in TR-FRET probe signal": "4.34 ± 8.7"}, {"smiles": "CO[C@H]1C[C@@H]2CC[C@@H](C)[C@@](O)(O2)C(=O)C(=O)N2CCCC[C@H]2C(=O)O[C@H]([C@@H](C)C[C@@H]2CC[C@@H](OCCO)[C@H](OC)C2)CC(=O)[C@H](C)/C=C(\\C)[C@@H](O)[C@@H](OC)C(=O)[C@H](C)C[C@H](C)/C=C/C=C/C=C/1C", "note": "[Everolimus (RAD001)]", "percent reduction in TR-FRET probe signal": "-14.9 ± 8.4"}, {"smiles": "CCOc1ccn(-c2ccc(F)cc2)c(=O)c1C(=O)Nc1ccc(Oc2ccnc(N)c2Cl)c(F)c1", "percent reduction in TR-FRET probe signal": "-0.77 ± 15"}, {"smiles": "Cn1cnc2c(F)c(Nc3ccc(Br)cc3Cl)c(C(=O)NOCCO)cc21", "note": "[Selumetinib (AZD6244)]", "percent reduction in TR-FRET probe signal": "11.4 ± 34"}, {"smiles": "CCOC(=O)c1cnc2ccc(-c3cncc(NS(=O)(=O)c4ccccc4)c3)cn12", "percent reduction in TR-FRET probe signal": "-3.6 ± 8.8"}, {"smiles": "O=C(O)[C@]1(Cc2cccc(Nc3nccs3)n2)CC[C@@H](Oc2cccc(Cl)c2F)CC1", "percent reduction in TR-FRET probe signal": "19.3 ± 12"}, {"smiles": "NCC(=O)Nc1ccc(-n2nc(C(F)(F)F)cc2-c2ccc3c(ccc4ccccc43)c2)cc1", "percent reduction in TR-FRET probe signal": "-2.82 ± 7.5"}, {"smiles": "O=C1NC(=O)/C(=C\\c2ccc(-c3ccc(F)cc3)o2)S1", "percent reduction in TR-FRET probe signal": "-0.187 ± 4.6"}, {"smiles": "CNC(=O)c1ccccc1Sc1ccc2c(/C=C/c3ccccn3)n[nH]c2c1", "note": "[Axitinib]", "percent reduction in TR-FRET probe signal": "52.4 ± 18"}, {"smiles": "CCCCCCCCCCCCc1ccc(S(=O)(=O)Nc2nncs2)cc1", "percent reduction in TR-FRET probe signal": "11.2 ± 4.2"}, {"smiles": "OCCn1cc(-c2ccc3c(c2)CC/C3=N\\O)c(-c2ccncc2)n1", "percent reduction in TR-FRET probe signal": "-6.91 ± 7.5"}, {"smiles": "CN(c1ncccc1CNc1nc(Nc2ccc3c(c2)CC(=O)N3)ncc1C(F)(F)F)S(C)(=O)=O", "percent reduction in TR-FRET probe signal": "46.8 ± 0.66"}, {"smiles": "N#C/C(=C\\c1ccc(O)c(O)c1)C(=O)NCc1ccccc1", "note": "[AG-490 (Tyrphostin B42)]", "percent reduction in TR-FRET probe signal": "-5.12 ± 12"}, {"smiles": "Cn1cnc(-c2cc3nccc(Oc4ccc(NC(=S)NC(=O)Cc5ccccc5)cc4F)c3s2)c1", "percent reduction in TR-FRET probe signal": "10.3 ± 8.6"}, {"smiles": "O=C(NOCC(O)CO)c1cc(Br)c(F)c(F)c1Nc1ccc(I)cc1F", "note": "(configuration not stated)", "percent reduction in TR-FRET probe signal": "-4.38 ± 12"}, {"smiles": "CCn1c2ccccc2c2cc(Nc3ccnc(NCCCN4CCOCC4)n3)ccc21", "percent reduction in TR-FRET probe signal": "-8.54 ± 5.5"}, {"smiles": "C=CC(=O)Nc1cccc(Oc2nc(Nc3ccc(N4CCN(C)CC4)cc3)nc3ccsc23)c1", "percent reduction in TR-FRET probe signal": "-10.3 ± 4.1"}, {"smiles": "Cc1cc(Nc2nc(N[C@@H](C)c3ncc(F)cn3)ncc2Cl)n[nH]1", "percent reduction in TR-FRET probe signal": "56.5 ± 16"}, {"smiles": "CN(C)C/C=C/C(=O)Nc1cc2c(Nc3ccc(F)c(Cl)c3)ncnc2cc1O[C@H]1CCOC1", "note": "[Afatinib (BIBW2992)]", "percent reduction in TR-FRET probe signal": "15.6 ± 31"}, {"smiles": "Nc1ncnc2c1c(-c1cnc3[nH]ccc3c1)nn2C1CCCC1", "percent reduction in TR-FRET probe signal": "21.6 ± 20"}, {"smiles": "Cc1c(CN2CCN(C(=O)[C@H](C)O)CC2)sc2c(N3CCOCC3)nc(-c3cnc(N)nc3)nc12", "percent reduction in TR-FRET probe signal": "0.467 ± 7.8"}, {"smiles": "CS(=O)(=O)O.Cc1ccc(NC(=O)c2ccc(CN3CCN(C)CC3)cc2)cc1Nc1nccc(-c2cccnc2)n1", "note": "[Imatinib Mesylate (STI571)]", "percent reduction in TR-FRET probe signal": "7.01 ± 21"}, {"smiles": "Cc1cc2c(F)c(Oc3ncnn4cc(OC[C@@H](C)O)c(C)c34)ccc2[nH]1", "percent reduction in TR-FRET probe signal": "20.2 ± 15"}]}]}
